# Assay results published in ChEMBL document CHEMBL2218924, “A broad activity screen in support of a chemogenomic map for kinase signalling research and drug discovery” (Biochem J, 2013).
# Experiments:
# [1] = target: T1, Ephrin type-A receptor 3 (Homo sapiens) (UniProt P29320); details: at 10 µM
# T1 sequence (whole entry): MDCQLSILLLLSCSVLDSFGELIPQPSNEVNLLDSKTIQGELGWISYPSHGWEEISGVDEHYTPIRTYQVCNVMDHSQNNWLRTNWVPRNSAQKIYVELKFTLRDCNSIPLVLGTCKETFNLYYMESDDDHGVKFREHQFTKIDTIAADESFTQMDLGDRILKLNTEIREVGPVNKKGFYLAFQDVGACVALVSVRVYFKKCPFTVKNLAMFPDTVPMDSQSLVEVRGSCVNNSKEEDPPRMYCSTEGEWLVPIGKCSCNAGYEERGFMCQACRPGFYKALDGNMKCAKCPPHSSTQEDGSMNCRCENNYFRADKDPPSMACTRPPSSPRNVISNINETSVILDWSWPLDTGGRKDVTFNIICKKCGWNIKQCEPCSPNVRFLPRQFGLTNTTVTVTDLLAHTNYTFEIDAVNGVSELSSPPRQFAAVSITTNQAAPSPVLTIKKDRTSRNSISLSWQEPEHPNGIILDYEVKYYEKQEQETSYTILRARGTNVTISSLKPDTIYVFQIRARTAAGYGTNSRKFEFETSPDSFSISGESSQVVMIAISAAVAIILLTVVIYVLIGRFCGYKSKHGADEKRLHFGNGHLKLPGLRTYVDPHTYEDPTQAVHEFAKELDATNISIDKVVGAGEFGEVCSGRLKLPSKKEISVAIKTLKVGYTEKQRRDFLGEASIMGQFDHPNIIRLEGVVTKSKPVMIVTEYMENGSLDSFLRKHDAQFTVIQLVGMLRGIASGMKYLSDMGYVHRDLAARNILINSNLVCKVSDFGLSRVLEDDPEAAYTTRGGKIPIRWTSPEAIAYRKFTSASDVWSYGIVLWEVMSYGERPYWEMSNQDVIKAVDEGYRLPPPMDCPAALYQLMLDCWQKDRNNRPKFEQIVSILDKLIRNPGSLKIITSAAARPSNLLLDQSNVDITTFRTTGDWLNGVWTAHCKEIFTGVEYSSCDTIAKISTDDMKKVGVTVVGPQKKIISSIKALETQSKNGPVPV
# [2] = target: Ephrin type-A receptor 4 (Homo sapiens) (UniProt P54764); details: at 1 µM
# Sequence of Ephrin type-A receptor 4 (Homo sapiens) (P54764 whole entry): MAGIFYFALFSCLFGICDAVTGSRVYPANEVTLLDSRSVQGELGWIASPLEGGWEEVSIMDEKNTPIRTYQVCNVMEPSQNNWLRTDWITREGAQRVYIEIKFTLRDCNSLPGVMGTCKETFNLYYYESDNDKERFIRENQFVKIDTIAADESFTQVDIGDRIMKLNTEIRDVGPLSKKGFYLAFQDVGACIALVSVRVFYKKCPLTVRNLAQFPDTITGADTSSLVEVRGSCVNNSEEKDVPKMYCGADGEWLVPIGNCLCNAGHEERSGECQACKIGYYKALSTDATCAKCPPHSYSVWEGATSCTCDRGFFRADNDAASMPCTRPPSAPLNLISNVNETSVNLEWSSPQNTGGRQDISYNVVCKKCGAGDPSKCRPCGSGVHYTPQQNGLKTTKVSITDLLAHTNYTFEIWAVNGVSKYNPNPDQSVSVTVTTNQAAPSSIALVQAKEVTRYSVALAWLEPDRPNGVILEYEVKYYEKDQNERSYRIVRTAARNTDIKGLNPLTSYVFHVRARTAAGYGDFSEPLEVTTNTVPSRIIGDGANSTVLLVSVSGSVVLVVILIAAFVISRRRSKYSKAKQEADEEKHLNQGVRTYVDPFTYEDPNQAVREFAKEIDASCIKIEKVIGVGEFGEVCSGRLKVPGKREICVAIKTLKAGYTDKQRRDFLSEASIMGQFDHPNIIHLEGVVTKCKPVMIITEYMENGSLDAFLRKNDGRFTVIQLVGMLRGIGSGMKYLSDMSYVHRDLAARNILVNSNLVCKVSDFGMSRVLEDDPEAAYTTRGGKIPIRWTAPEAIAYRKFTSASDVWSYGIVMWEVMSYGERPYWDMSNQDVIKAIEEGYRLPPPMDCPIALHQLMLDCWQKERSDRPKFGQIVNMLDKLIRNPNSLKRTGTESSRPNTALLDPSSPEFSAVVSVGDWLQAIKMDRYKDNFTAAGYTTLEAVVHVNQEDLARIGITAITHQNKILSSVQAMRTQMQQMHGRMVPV
# [3] = target: Ephrin type-A receptor 5 (Homo sapiens) (UniProt P54756); details: at 1 µM
# Sequence of Ephrin type-A receptor 5 (Homo sapiens) (P54756 whole entry): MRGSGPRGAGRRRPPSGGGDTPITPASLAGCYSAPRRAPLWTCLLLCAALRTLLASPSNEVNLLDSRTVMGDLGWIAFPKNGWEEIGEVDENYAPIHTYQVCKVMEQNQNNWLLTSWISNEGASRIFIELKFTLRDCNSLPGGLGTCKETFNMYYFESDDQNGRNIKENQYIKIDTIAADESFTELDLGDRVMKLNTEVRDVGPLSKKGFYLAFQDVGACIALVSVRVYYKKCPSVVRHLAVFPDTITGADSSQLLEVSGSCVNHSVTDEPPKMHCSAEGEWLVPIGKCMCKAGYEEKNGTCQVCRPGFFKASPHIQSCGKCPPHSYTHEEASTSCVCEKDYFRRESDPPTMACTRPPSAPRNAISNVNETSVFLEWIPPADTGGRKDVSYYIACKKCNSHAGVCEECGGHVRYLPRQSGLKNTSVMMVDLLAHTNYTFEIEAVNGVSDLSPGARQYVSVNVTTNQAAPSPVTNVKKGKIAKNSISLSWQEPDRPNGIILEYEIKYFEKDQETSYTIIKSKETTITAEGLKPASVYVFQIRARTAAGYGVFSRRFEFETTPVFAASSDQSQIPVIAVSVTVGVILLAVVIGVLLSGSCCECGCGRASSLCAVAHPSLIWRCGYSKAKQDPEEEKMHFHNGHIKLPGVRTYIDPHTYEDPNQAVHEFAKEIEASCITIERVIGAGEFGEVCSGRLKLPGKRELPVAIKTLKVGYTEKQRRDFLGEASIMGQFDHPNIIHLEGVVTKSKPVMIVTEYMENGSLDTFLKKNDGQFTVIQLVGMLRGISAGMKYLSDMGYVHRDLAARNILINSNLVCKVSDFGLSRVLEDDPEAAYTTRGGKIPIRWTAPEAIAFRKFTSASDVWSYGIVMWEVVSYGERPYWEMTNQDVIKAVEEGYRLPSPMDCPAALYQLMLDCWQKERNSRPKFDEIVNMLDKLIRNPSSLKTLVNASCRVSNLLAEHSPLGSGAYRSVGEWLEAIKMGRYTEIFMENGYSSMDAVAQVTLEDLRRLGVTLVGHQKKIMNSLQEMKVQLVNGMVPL
# [4] = target: Ephrin type-A receptor 7 (Homo sapiens) (UniProt Q15375); details: at 1 µM
# Sequence of Ephrin type-A receptor 7 (Homo sapiens) (Q15375 28-998 limits assumed): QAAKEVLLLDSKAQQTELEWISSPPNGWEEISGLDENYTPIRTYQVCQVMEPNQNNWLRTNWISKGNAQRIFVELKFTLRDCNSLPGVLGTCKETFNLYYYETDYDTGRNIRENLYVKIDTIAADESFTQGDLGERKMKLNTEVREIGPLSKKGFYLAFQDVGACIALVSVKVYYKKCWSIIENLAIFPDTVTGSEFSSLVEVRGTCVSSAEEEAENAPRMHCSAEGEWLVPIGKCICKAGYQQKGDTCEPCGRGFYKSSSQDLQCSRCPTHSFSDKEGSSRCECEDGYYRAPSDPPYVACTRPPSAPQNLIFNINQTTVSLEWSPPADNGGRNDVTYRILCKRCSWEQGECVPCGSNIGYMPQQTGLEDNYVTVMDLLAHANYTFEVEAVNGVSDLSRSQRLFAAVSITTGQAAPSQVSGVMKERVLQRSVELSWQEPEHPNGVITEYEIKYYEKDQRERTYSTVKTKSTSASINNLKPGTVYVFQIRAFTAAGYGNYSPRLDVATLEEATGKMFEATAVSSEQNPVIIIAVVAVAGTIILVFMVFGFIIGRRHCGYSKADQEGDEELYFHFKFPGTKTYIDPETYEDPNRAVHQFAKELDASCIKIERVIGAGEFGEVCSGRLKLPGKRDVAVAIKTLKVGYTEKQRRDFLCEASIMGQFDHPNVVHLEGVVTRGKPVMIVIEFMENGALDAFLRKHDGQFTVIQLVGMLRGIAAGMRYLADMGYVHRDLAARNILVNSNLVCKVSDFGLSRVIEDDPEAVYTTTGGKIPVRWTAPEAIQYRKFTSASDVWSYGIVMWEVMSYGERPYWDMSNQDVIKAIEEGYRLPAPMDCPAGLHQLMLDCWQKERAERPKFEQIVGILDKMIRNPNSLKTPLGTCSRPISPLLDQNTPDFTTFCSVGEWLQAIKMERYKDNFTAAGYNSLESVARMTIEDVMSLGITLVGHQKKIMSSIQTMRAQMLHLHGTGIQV
# [5] = target: Ephrin type-A receptor 7 (Homo sapiens) (UniProt Q15375); details: at 10 µM
# [6] = target: T2, Ephrin type-A receptor 8 (Homo sapiens) (UniProt P29322); details: at 1 µM
# T2 sequence (whole entry): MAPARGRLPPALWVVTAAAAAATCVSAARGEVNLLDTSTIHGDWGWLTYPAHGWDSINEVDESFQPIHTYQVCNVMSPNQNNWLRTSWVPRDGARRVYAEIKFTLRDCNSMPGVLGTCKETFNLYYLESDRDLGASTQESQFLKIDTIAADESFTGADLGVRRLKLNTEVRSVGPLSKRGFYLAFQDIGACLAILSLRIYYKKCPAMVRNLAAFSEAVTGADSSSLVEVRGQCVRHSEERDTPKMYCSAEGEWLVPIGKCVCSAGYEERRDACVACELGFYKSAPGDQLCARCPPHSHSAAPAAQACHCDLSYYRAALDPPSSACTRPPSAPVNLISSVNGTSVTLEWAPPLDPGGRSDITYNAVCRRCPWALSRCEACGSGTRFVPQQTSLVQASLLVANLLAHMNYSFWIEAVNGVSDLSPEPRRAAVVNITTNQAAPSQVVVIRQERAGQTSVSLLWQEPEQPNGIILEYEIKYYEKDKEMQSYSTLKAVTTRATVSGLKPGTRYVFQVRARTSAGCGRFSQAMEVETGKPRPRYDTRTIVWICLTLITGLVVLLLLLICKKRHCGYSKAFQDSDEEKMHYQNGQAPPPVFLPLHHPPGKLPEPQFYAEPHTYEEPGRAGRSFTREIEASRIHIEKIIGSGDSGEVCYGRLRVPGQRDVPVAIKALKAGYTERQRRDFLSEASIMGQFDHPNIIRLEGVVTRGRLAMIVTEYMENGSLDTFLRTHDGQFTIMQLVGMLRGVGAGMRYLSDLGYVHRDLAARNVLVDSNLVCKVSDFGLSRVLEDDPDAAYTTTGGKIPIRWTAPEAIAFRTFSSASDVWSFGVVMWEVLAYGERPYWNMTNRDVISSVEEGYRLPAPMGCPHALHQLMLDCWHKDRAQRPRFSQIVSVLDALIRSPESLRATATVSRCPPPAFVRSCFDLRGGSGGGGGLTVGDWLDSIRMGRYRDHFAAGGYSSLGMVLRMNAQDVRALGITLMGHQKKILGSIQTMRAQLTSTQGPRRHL
# [7] = target: T2, Ephrin type-A receptor 8 (Homo sapiens); details: at 10 µM
# [8] = target: T3, Ephrin type-B receptor 1 (Homo sapiens) (UniProt P54762); details: at 1 µM
# T3 sequence (whole entry): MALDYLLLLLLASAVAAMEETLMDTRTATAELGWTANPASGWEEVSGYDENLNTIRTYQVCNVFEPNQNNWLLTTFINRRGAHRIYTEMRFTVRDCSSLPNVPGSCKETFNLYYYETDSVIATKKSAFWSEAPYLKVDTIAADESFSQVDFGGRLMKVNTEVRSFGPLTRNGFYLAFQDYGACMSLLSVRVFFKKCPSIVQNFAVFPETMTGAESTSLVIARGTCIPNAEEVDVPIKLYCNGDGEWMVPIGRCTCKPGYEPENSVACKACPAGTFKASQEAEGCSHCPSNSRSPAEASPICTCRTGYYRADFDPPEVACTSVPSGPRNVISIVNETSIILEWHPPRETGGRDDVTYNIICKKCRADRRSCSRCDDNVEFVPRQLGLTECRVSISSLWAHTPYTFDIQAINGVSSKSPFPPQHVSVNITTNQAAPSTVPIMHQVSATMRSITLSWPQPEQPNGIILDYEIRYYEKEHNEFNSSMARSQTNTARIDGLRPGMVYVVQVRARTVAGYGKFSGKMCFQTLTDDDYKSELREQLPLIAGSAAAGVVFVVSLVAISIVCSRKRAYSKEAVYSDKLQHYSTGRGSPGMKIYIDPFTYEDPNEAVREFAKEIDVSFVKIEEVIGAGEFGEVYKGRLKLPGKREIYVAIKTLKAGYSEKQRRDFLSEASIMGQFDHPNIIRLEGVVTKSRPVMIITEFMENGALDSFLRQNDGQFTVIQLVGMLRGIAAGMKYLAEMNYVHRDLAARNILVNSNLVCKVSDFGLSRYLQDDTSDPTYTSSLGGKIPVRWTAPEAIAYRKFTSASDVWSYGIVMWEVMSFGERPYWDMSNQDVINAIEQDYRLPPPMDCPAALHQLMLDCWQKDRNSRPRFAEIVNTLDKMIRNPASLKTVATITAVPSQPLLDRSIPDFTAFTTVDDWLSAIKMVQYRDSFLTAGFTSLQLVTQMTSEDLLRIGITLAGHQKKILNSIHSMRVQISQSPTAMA
# [9] = target: T3, Ephrin type-B receptor 1 (Homo sapiens); details: at 10 µM
# [10] = target: T4, Ephrin type-B receptor 2 (Homo sapiens) (UniProt P29323); details: at 1 µM
# T4 sequence (whole entry): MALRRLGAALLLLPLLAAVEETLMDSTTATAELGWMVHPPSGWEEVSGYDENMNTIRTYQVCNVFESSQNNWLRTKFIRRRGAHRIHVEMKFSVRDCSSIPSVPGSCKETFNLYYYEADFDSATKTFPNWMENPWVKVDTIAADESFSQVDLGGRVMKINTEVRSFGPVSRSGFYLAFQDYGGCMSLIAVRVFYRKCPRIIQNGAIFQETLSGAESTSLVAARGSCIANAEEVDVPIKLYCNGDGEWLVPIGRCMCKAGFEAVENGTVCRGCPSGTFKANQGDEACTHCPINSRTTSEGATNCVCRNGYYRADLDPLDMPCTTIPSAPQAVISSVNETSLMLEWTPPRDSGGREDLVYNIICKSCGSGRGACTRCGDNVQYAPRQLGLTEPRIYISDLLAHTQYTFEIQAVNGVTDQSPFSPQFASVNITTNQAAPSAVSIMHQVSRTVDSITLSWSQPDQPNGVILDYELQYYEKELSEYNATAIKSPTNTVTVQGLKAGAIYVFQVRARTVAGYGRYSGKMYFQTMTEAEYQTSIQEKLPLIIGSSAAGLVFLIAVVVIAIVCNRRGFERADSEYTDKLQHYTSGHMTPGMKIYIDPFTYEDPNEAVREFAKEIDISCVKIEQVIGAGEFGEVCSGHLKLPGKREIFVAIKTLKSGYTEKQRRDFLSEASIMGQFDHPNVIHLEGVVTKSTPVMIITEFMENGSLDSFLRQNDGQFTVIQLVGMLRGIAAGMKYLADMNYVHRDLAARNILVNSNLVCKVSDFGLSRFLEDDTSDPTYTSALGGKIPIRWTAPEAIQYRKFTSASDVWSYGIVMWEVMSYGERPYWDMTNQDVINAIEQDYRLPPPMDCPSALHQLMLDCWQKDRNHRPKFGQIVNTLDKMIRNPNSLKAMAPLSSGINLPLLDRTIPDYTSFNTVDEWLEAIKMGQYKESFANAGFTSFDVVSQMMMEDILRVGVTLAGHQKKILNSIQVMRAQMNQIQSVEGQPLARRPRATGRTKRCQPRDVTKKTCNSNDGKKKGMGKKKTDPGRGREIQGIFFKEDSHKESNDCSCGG
# [11] = target: T4, Ephrin type-B receptor 2 (Homo sapiens); details: at 10 µM
# [12] = target: T5, Ephrin type-B receptor 3 (Homo sapiens) (UniProt P54753); details: at 1 µM
# T5 sequence (whole entry): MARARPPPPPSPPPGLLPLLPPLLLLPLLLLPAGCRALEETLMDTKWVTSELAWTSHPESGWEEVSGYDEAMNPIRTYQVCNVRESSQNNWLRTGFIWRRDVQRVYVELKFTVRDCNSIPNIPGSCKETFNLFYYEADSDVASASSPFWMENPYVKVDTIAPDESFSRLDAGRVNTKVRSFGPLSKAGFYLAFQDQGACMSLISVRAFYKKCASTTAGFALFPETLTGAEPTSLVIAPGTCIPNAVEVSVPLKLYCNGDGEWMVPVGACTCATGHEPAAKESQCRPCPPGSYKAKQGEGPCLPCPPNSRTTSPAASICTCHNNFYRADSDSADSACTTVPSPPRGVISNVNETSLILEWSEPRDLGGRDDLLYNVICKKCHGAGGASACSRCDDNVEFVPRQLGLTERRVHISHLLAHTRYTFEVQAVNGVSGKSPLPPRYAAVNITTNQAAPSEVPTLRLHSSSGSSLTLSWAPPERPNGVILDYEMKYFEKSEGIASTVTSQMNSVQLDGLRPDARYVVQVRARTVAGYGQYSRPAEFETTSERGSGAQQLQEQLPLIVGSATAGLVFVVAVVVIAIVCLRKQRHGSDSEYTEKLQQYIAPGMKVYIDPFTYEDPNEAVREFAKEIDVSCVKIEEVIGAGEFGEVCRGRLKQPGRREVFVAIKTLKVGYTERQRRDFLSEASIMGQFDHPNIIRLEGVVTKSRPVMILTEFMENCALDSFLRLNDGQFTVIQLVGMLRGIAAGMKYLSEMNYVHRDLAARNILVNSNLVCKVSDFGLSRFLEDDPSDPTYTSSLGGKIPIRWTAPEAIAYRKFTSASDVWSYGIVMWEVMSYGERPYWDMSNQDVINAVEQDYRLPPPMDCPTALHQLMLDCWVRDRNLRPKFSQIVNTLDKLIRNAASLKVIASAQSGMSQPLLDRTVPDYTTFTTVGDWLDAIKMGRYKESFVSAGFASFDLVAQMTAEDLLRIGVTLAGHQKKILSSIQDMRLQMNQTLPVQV
# [13] = target: T5, Ephrin type-B receptor 3 (Homo sapiens); details: at 10 µM
# [14] = target: T6, Ephrin type-B receptor 4 (Homo sapiens) (UniProt P54760); details: at 1 µM
# T6 sequence (whole entry): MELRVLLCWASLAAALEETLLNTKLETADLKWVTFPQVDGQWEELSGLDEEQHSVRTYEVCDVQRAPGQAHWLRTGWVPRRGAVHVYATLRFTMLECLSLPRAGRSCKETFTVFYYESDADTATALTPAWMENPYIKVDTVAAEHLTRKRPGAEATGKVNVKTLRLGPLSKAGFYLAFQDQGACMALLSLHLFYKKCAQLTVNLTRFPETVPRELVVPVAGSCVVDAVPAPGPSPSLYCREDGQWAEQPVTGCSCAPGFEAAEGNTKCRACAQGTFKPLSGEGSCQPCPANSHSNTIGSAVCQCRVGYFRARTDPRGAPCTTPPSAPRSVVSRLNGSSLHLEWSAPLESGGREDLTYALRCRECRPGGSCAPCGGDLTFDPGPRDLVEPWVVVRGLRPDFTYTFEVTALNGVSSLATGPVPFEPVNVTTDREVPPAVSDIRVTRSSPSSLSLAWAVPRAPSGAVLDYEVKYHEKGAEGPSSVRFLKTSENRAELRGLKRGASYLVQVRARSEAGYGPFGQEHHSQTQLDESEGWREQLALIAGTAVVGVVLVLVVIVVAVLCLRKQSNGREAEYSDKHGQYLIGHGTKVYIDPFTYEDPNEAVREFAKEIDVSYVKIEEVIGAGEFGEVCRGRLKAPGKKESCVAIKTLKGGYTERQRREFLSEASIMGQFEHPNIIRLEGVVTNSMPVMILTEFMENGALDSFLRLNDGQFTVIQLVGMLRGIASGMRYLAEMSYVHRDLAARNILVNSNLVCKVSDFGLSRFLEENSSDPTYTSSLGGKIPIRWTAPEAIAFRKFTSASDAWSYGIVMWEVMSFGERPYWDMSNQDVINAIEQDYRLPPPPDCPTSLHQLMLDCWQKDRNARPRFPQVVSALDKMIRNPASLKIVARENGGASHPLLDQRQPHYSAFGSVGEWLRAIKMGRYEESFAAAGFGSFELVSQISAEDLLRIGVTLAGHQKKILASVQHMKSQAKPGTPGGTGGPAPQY
# [15] = target: T6, Ephrin type-B receptor 4 (Homo sapiens); details: at 10 µM
# [16] = target: Receptor tyrosine-protein kinase erbB-4 (Homo sapiens) (UniProt Q15303); details: at 1 µM
# Sequence of Receptor tyrosine-protein kinase erbB-4 (Homo sapiens) (Q15303 whole entry): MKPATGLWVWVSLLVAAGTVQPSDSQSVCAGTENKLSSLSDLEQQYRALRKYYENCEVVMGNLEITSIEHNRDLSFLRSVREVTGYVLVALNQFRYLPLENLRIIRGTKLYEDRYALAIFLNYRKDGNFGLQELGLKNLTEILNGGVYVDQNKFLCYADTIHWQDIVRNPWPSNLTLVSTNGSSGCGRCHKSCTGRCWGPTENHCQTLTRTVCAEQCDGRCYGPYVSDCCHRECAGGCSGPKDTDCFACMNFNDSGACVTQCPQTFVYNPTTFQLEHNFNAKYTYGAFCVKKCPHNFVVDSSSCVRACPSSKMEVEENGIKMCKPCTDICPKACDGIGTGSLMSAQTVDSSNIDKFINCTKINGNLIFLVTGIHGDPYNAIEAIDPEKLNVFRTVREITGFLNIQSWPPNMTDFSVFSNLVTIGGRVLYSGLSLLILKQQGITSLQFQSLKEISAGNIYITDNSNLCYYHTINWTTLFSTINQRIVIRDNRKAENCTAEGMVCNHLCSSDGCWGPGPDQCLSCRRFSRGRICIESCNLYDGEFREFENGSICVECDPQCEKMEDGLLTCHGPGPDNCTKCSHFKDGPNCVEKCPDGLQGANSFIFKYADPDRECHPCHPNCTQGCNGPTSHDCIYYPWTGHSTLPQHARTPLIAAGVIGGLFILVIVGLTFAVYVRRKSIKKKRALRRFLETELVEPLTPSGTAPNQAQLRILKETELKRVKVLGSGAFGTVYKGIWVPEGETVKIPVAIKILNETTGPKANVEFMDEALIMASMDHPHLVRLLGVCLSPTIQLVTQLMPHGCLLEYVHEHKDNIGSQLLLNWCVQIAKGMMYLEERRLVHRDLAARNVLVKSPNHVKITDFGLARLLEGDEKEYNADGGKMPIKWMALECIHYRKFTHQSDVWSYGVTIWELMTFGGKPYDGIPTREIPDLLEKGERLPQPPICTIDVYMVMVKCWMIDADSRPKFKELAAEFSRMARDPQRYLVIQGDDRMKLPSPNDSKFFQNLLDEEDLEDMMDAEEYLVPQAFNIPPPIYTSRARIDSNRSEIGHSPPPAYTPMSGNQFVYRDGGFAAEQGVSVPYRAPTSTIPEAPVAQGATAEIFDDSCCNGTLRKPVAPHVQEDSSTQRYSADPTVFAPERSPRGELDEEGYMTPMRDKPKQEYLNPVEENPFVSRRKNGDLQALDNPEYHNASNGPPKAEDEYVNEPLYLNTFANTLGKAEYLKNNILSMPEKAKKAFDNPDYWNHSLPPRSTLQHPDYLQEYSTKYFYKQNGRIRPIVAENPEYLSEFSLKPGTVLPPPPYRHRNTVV
# [17] = target: Receptor tyrosine-protein kinase erbB-4 (Homo sapiens) (UniProt Q15303); details: at 10 µM
# [18] = target: Focal adhesion kinase 1 (Homo sapiens) (UniProt Q05397); details: at 1 µM
smiles,measurement,setting,value
C[C@@H](N)[C@H]1CC[C@H](C(=O)Nc2ccncc2)CC1,residual activity,[1],97%
same,residual activity,[2],95%
same,residual activity,[3],84%
same,residual activity,[4],96%
same,residual activity,[5],90%
same,residual activity,[6],105%
same,residual activity,[7],108%
same,residual activity,[8],101%
same,residual activity,[9],99%
same,residual activity,[10],90%
same,residual activity,[11],92%
same,residual activity,[12],111% (inactive)
same,residual activity,[13],110%
same,residual activity,[14],108%
same,residual activity,[15],102%
same,residual activity,[16],109%
same,residual activity,[17],113%
same,residual activity,[18],104%
